Measured values published in PubChem BioAssay AID504607 (Sanford-Burnham Center for Chemical Genomics, 2011).
Screen size: about 6,200 compounds; about 4,800 (77%) were called active.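 Rule for the calls: active = mean inhibition at 8 µM reaching about 37%, which flags the compound as non-specific (limit read from the data); inactive = the rest.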 The set was probably picked from earlier hits. These entries were drawn from the full list.

Assay: luminescence decrease from intact luciferase reporter – cell-based, single concentration, SaOS-2, counter-screen for Mdm2/MdmX interaction inhibitor project, confirmation (AID 504607);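 note: p53-null SaOS-2 cells with luciferase driven by a doxycycline-inducible promoter; compound on cells about two nights before reading with doxycycline added after day one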
Details: SaOS-2 full-length luciferase counterscreen, at 8 µM, active compounds read high

SMILES	inhibition
O=C(NC(Nc1nc2ccc([N+](=O)[O-])cc2s1)(C(F)(F)F)C(F)(F)F)c1ccccc1	8.11% (inactive)
CC[C@]1(C(=O)OC)[C@H]2C(=O)N(Cc3ccccc3)C(=O)[C@H]2[C@H]2CN=C(SCc3ccc(C#N)cc3)N21	54.6% (active)
COc1ccc(OC)c(Nc2nc(-c3ccc(O)c(O)c3)cs2)c1	79.9% (active)
COc1ccc2[nH]c(=O)c(CN(Cc3cccnc3)S(=O)(=O)c3ccccc3F)cc2c1	56.2% (active)
Cn1c(=O)n(C)c2cc(C(=O)Nc3ccc4c(c3)OCO4)ccc21	56.6% (active)
COc1ccc(CS(=O)/C(Cl)=C(/Cl)C(=O)Nc2ccc(OC)nc2)cc1 (configuration not stated)	-0.43% (inactive)
O=C(NC(=O)c1ccccc1N1CCCCC1)Nc1ccc(Br)cc1	86.3% (active)
COc1ccc(/C=C/C(=O)Nc2ccc(C34CC5CC(CC(O)(C5)C3)C4)cc2)cc1OC	85.7% (active)
Cc1ccc(-c2csc(NC3OC(=O)c4ccccc43)n2)cc1 (configuration not stated)	23.7% (inactive)
Cc1ccc(N(Cc2cc(=O)[nH]c3ccccc23)C(=O)CCl)cc1	25.3% (inactive)
CC[C@]1(O)CC2CN(CCc3c([nH]c4ccccc34)[C@@](C(=O)OC)(c3cc4c(cc3OC)N(C=O)[C@H]3[C@@](O)(C(=O)OC)[C@H](OC(C)=O)[C@]5(CC)C=CCN6CC[C@]43[C@@H]65)C2)C1 (some centres not stated)	102% (active)
Oc1ccc(Br)cc1/C=N/Nc1ccccn1	20% (inactive)
O=C(c1[nH]ncc1-c1ccc(Cl)cc1)C1CO1 (configuration not stated)	45.8% (active)
CC[C@]1(O)C[C@@H]2CN(CCc3c([nH]c4ccccc34)[C@@](C(=O)OC)(c3cc4c(cc3OC)N(C)[C@H]3[C@@](O)(C(=O)OC)[C@H](OC(C)=O)[C@]5(CC)C=CCN6CC[C@]43[C@@H]65)C2)C1	94.7% (active)
NC(=O)c1sc2nc3c(c(-c4ccccc4)c2c1N)CCC3	43.5% (active)
Nc1nonc1-c1nc2ccccc2n1Cc1ccc(F)cc1	71.9% (active)
Cn1cc(/C=C/c2nc3ccccc3c(=O)n2-c2cccc([N+](=O)[O-])c2)c2ccccc21	90.7% (active)
CCc1ccc(-c2cc3c(=O)n(CC(=O)NCCCN4CCN(Cc5ccccc5)CC4)nc(C)n3n2)cc1	60.8% (active)
COc1cc(NC(=O)c2[nH]cnc2C(N)=O)cc(C(=O)Nc2cccc(C(F)(F)F)c2)c1	50% (active)
COC(=O)c1sc(-c2ccc(C(C)(C)C)cc2)cc1NC(=O)/C=C/C(=O)O	55.9% (active)
Cc1ccnc(NC(=O)C2CCN(S(=O)(=O)c3c(C)c(C)cc(C)c3C)CC2)c1	46% (active)
Cc1cc(NC(=O)/C=C/C(=O)N(c2ccccc2C)C(C(=O)NC2CCCC2)c2ccc(F)cc2)no1 (configuration not stated)	28.7% (inactive)
CCN1C(=O)/C(=C\N2CCN(c3cccc(Cl)c3)CC2)SC1=S	72.2% (active)

SMILES	inhibition
N#CC1=C(N)Oc2cc(O)ccc2C1C1CCCCC1 (configuration not stated)	56.5% (active)
Cc1cc(CNC(=O)c2cccc([N+](=O)[O-])c2)c2ccccc2n1	41.5% (active)
CC[C@]1(C(=O)OC)[C@H]2C(=O)N(Cc3ccccc3)C(=O)[C@H]2[C@H]2CN=C(SCc3ccc(Cl)cc3)N21	52.2% (active)
CCOc1cc(N2CCOCC2)c(OCC)cc1NC(=O)COc1cccc2cccnc12	39.6% (active)
Cn1cc([N+](=O)[O-])c(C(=O)Nc2cnn(Cc3ccc(F)cc3)c2)n1	74.9% (active)
CCCCCCCCCCOC(=O)Cn1c(COc2ccc(C)cc2)[n+](C)c2ccccc21	59.5% (active)
O=C(CCCN1C(=O)/C(=C/c2ccco2)SC1=S)Nc1ccccc1	50% (active)
CCCCCCCCCCOC(=O)Cn1c(COc2cccc(OC)c2)[n+](C)c2ccccc21	31.2% (inactive)
CSc1nc(N(C)NC(=O)c2cccc(C)c2)c2ccccc2n1	135% (active)
CC(Nc1nc(C(F)(F)F)nc2ccccc12)c1cccs1 (configuration not stated)	50.3% (active)
C/C(=N\NC(=O)c1ccccc1F)c1ccccn1	52.1% (active)
Cc1nnc(N/N=C/c2ccccn2)[nH]c1=O	20.6% (inactive)
OCCNc1nc(Nc2ccc(Cl)c(Cl)c2)nc2ccccc12	24.3% (inactive)
O=C(CCNC(=O)c1ccc(Cl)cc1)NC1CCCc2ccccc21 (configuration not stated)	54.4% (active)
FC(F)(F)c1ccc(CN2C[C@@H]3C(c4ccccc4)C4(c5ccccc5)CC3(C4)[C@H]2c2ccccc2)cc1 (some centres not stated)	27.2% (inactive)
Oc1ccc(/C=N/Nc2nc(-c3ccccc3F)nc3ccccc23)c(O)c1	31% (inactive)
COc1cccc2cc(C(N)=O)/c(=N\NC(=O)c3ccccc3)oc12	137% (active)
CN1CCN(CCCNC(=O)c2ccc(/C=C3\Oc4ccccc4N(Cc4ccc(Cl)cc4)C3=O)cc2)CC1	62.6% (active)
O=[N+]([O-])c1c(NCCO)cc(Sc2nc3ccccc3s2)c2nonc12	50.4% (active)
COc1cc2c(cc1OC)C(C)N(S(=O)(=O)c1cnc(Cl)c(Cl)c1)CC2 (configuration not stated)	45.3% (active)
CCOC(=O)CC1C(=O)NCCN1c1nc2c(C)cccn2c(=O)c1/C=C1\SC(=S)N(C(C)CC)C1=O (configuration not stated)	101% (active)
O=C1NC[C@@H](c2ccccc2)OC(=O)[C@H](Cc2ccc(F)cc2)CC/C=C/C[C@H]1CC(=O)N(CCO)Cc1ccccc1	79% (active)
C=C(C)C(=O)O[C@H]1C/C(C)=C\C(=O)/C=C(\C)[C@H](O)[C@@H]2OC(=O)C(=C)[C@@H]21	51.4% (active)

SMILES	inhibition
O=C(Nc1ccc2ccccc2c1)Nc1ccc2snnc2c1	44.4% (active)
O=C(Nc1ccc(Cl)cc1)Nc1nnc(/C=C/c2ccccc2)s1	75.8% (active)
Cn1nc(-c2ccccc2)c(CSc2cccc(Cl)c2)c1Cl	51.5% (active)
COc1cccc(CNC(=O)c2nnn(CC(=O)Nc3cc(Cl)ccc3C)c2N)c1	47.8% (active)
CN(C)c1ccnc2sc3c(=O)n(Cc4ccccc4)cnc3c12	15.1% (inactive)
COc1ccc(-c2cc(C(F)(F)F)nc(S(C)(=O)=O)n2)cc1OC	24.3% (inactive)
O=C(CCCN1C(=O)/C(=C\c2ccco2)SC1=S)Nc1cccc2ccccc12	28.5% (inactive)
Cc1ccccc1NC(=O)CSc1nc2ccc(Nc3nc(N4CCOCC4)nc(N4CCOCC4)n3)cc2s1	81.4% (active)
CC(C)Cc1nc(Nc2ccc(S(=O)(=O)N3CCCC3)cc2)c2nnn(Cc3ccccc3)c2n1	24.1% (inactive)
COc1ccccc1C1C2=C(COC2=O)Nc2cc3c(cc21)OCO3 (configuration not stated)	90.3% (active)
COc1cccc(CNCCc2c[nH]c3ccccc23)c1OCc1ccccc1F	42% (active)
COc1cccc2sc(N(CCCN(C)C)C(=O)C(c3ccccc3)c3ccccc3)nc12	24.8% (inactive)
O=C(N/N=C\c1cc2c(cc1Cl)OCO2)c1ccc(Br)s1	94.6% (active)
Cc1noc(C)c1-c1ccc2ncnc(NC(C)c3ccco3)c2c1 (configuration not stated)	59.8% (active)
CCOC(=O)/C=C/C(=O)OCC(=O)NC(c1ccccc1)c1ccccc1	56.8% (active)
NC(N)=N/N=C/c1ccc(OCc2ccc(Cl)cc2Cl)cc1	50.2% (active)
O=S(=O)([N-]c1nc2ccccc2nc1-[n+]1ccc(Cc2ccccc2)cc1)c1ccc(Br)s1	56.5% (active)
Cc1ccc(-c2nc3ccccc3[nH]2)cc1NC(=O)c1sc2ccccc2c1Cl	18.5% (inactive)
COc1ccc(CNC(=O)C(c2ccc(O)cc2)N(Cc2ccco2)C(=O)c2snc(C(N)=O)c2N)cc1 (configuration not stated)	88.8% (active)
CCN1/C(=C\c2ccc3ccccc3[n+]2CC)Sc2cc(C)ccc21	25% (inactive)
COc1ccc(NC(=O)/C(Cl)=C(/Cl)S(=O)Cc2ccc(C)cc2)cn1 (configuration not stated)	0.18% (inactive)
